Pf growth 96h: P. falciparum growth inhibition at 96 hour, primary screen for plastid delayed-death inhibitors; Potency, µM (top dose mostly 28.7 µM), inactives show top-dose activity change, negative = inhibition, actives largely listed as inhibitors; hit rate 6.9% among 320,000; P. falciparum luciferase reporter growth, 96 h; note: potency is the fitted concentration of half-maximal effect; % is set by controls: 0 for no effect and ±100 for the full control effect
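Delayed-death screen, second-generation endpoint: infected erythrocytes, 2% hematocrit, 0.05% parasitemia final; 96 hours at 37 C, 5% CO2; luciferase detection reagent; luminescence decrease equals reduced growth.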
CHX counter: counter-screen hit for Shiga toxin inhibitors, cycloheximide. cell reporter, cycloheximide protein synthesis inhibition counterscreen. max response, %. hit rate 12% among 300,000; in the data active = max response mostly above about 13%, no sharp cut-off; inactive = mostly below about 14%; note: read at 38.3 µM for the half of the compounds with a filed dose; 0% is about no effect
Shiga inhibitor: blocks Shiga toxin action in Vero cells; Vero cells, Shiga toxin protein synthesis inhibition reporter; inhibition, % at 38.7 µM; hit rate 9.2% among 290,000; AID 2315; in the data active = inhibition mostly above about 28%, no sharp cut-off; inactive = mostly below about 43%; note: 0% is about no effect
NS1 function inh: blocks influenza NS1 protein function; Potency, µM (highest dose often 46.1 µM), without a hit: top-dose activity, positive = more growth; hit rate 0.4% among 270,000; AID 2326; calls by dose curve; note: potency is the fitted concentration of half-maximal effect; actives are rising curves; nearly all actives have a fitted effect of over 50% in size
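Recovery from NS1-induced slow growth read by OD600 in budding yeast switched to galactose assay medium (pH 6.0, -URA) at 1:100 dilution. Compound 23 nl per well; the matching strain lacking NS1 serves as control.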
Pf growth 48h: inhibits P. falciparum growth in the first generation, 48 h. P. falciparum luciferase growth in erythrocytes, 48 h. Potency, µM (doses to about 28.7 µM), without a hit: top-dose activity change, negative = inhibition, actives largely listed as inhibitors. hit rate 5.9% among 310,000; note: potency is the fitted concentration of half-maximal effect; % is set by controls: 0 for no effect and ±100 for the full control effect
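Here the parasites carry a stable luciferase gene and grow inside erythrocytes in Albumax-based RPMI medium with compound for one erythrocytic cycle. Activity is scored as loss of luminescent signal.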
* = called active by the depositor; i = inactive; u = inconclusive; x = not tested or not shown; [ ] = dose if it differs, or a comment. Rows were chosen to be rich in hits. Some 21% of all compounds tested hit in one or more screens of this group. Unless noted, calls come from the whole dose curve; as a rule, active = well fitted inhibition curve with a large enough effect; inconclusive = small, poorly fitted or top-dose-only effect, or another doubt; inactive = no such curve, though single readings can be large or run the other way.

SMILES | Pf growth 96h | CHX counter | Shiga inhibitor | NS1 function inh | Pf growth 48h
O=C(Nc1nc2ccsc2c(=O)s1)c1ccco1 | 27% | 27* | 97* | -102% | 40%
CCn1c(N2CCN(C(=S)NCCc3ccccc3)CC2)nc2ccccc21 | u | -1 | -12 | -40% | 2%
CC(C)c1ccc(NC(=O)C2CCN(S(=O)(=O)c3ccc4c(c3)C(C)(C)C(=O)N4C)CC2)cc1 | -20% | -4 | -11 | 3% | u
O=C(CCNC(=O)c1ccc([N+](=O)[O-])cc1)Nc1ccc(N2CCOCC2)cc1N1CCOCC1 | 8% | 8 | -9 | x | 6%
O=C(O)c1ccccc1C(=O)Nc1cc(-c2ccccc2)[nH]n1 | 50% | 2 | -2 | 2% | 63%
Cc1cccc(NC(=O)c2ccc(S(=O)(=O)N(C)C)cc2)n1 | x | 37* | 78* | -3% | 51%
CC(=O)N(O)C/C=C/c1cccc(Oc2ccccc2)c1 | x | 25 | 3 | x | x
COc1ccc(NC(=O)CN2CCN(CC(=O)Nc3ccccc3F)CC2)c(OC)c1 | 1% | 0 | -9 | -6% | -7%
O=C(Nc1ccccn1)c1ccc2c(c1)OCCO2 | 138% | 26 | 39 | x | i
COc1ccc(CNCCC(c2ccccc2)C2CCOC(C)(C)C2)cc1 (centres undefined) | u | -6 | 8 | x | u
COc1cc(C(=O)N/N=C/C2CC=CCC2)cc(OC)c1OC (centres undefined) | 27% | 3 | -1 | 5% | 7%
Cc1cccc(CSc2nc3c(cc2C#N)CN(C)CC3)c1 | 7.4µM* | 9 | 8 | -6% | 10µM*
Cc1ccc(-c2cc(C(=O)O)n(-c3ccc(S(N)(=O)=O)cc3)n2)cc1 | 0% | -2 | -8 | 3% | -12%
Cc1ccc2nc(NC(=O)c3ccco3)sc2c1 | -9% | 30* | 15 | -121% | x
CC(C)[C@H](NC(=O)NCc1ccc(F)cc1)C(=O)O | 42% | -1 | -2 | -1% | 21%
Cc1ccc(N(Cc2cc(=O)[nH]c3ccccc23)C(=O)C(C)C)c(C)c1 | -19% | -6 | -7 | 11% | u
CNC(=O)CSc1nnc(SCCC(=O)O)s1 | 44% | -2 | -11 | -4% | 2%
Cc1ccccc1N(Cc1cc(=O)[nH]c2ccccc12)C(=O)CCl | 1.9µM* | 10 | 0 | 5% | 4.7µM*
CC(C)(C)c1ccc(OCC(=O)N2CCCCCC2)c(Br)c1 | u | 43* | 120* | -42% | -64%
CC(NC(=O)c1ccc2nc[nH]c2c1)c1ccccc1 (centres undefined) | 41% | -2 | -9 | 4% | 10%
Cc1ccc2nc(/C(C#N)=C\c3cc(O)ccc3[N+](=O)[O-])[nH]c2c1 | 33%[5.75 µM] | 36* | 33 | 4% | 9%
C=C(C)CSc1nc2sc3c(c2c(=O)n1-c1ccc(OC)cc1)CCN(C)C3 | 1µM* | -3 | 5 | 1% | 1.9µM*
Cc1ccc(CC(=O)c2ccc(Cl)cc2)cc1 | 39% | 47* | 68* | 8% | 102%
Cc1cccc(NC(=O)CSc2nc3nc4c(cc3c(=O)n2-c2ccccc2)CCCC4)c1 | 2.9µM* | -2 | -13 | 6% | 5.2µM*
Cc1nn(-c2ccccc2)c2c1C(c1ccc(O)c(O)c1)N1C(=N2)C(Nc2ccccc2)=Nc2ccccc21 (centres undefined) | 10µM* | -1 | -9 | u | 10µM*
SMILES | Pf growth 96h | CHX counter | Shiga inhibitor | NS1 function inh | Pf growth 48h
Cc1ccc(N2C(=O)CS(=O)C(c3ccccc3)C2=O)cc1C (centres undefined) | -11% | 28* | 65* | 15% | u
CCn1c(SCC(=O)N2CCCCC2)nnc1-c1ccc(S(=O)(=O)N2CCN(C)CC2)cc1 | -1% | -2 | -6 | -6% | 11%
CCOC(=O)c1cn2nc(Oc3ccc(C)cc3)ccc2n1 | -3% | 43* | 98* | -1% | u
COCCn1c(/C=C/c2ccccc2)nc2ccccc21 | 3% | 33* | 68* | -6% | 31%
COc1ccc(C(=O)c2c[nH]c(C(=O)NCc3ccco3)c2)cc1 | 73% | 10 | 20 | 3% | 61%
C=CCc1cccc2cc(C(=O)N3CCN(C(=O)c4ccco4)CC3)c(=O)oc12 | x | -3 | 1 | -1% | 8%
O=C(Nc1cc(C(F)(F)F)ccc1N1CCOCC1)c1ccccc1 | x | 1 | -9 | -3% | -19%
COc1ccccc1N1CCN(C(=O)COc2ccc(C)cc2Br)CC1 | u | 6 | 43 | -74% | -14%
COc1ccc(N2CCN(C(=O)C3CCCN(c4ncnc5c4nc4n5CCCCC4)C3)CC2)cc1 (centres undefined) | 4% | -4 | -6 | -28% | 12µM*
CC1(C)C[C@@H]2C[C@@](C)(CN2C(=O)c2cc(COc3cccc(C(F)(F)F)c3)on2)C1 | 27% | 12 | 42* | -20% | 40%
COc1ccc(-c2cc3ncc(-c4ccccc4)c(N)n3n2)cc1 | -48% | 36* | 61* | -2% | 211%
COCCN(C(=O)COC(=O)c1cc2c(s1)CCCC2)c1c(N)n(Cc2ccccc2)c(=O)[nH]c1=O | -2% | x | x | x | u
O=C(NCCOc1ccccc1)C(=O)c1c[nH]c2ccccc12 | 31% | 20* | 44 | -7% | 40%
CCC(SC1=Nc2ccccc2C2=NC(CC(C)C)C(=O)N12)C(=O)Nc1ccc2c(c1)OCO2 (centres undefined) | 6% | 23* | 40* | 11% | u
c1ccc(OCc2nc3ccccc3[nH]2)cc1 | 25% | 49* | 75* | -31% | 114%
Cc1nc2ccc(NC(=O)Cc3ccccc3F)cc2s1 | 100% | 58* | 103* | -4% | 117%
N#Cc1cc2c(nc1SCC(=O)N1CCCCC1)CCCC2 | 144% | 17* | 28 | -5% | 11%
CCc1cccc2cc(C(O)CNC(C)(C)C)oc12 (centres undefined) | x | -2 | -6 | x | x
CCC(=O)Nc1nc(C)c(C(=O)NC2CCCCC2)s1 | u | -2 | 9 | -11% | 3.7µM*
Cc1nc(Nc2ccccc2F)c2oc3ccccc3c2n1 | 48% | 32* | 69* | -6% | -20%[0.00184 µM]
COc1ccc(NC(=O)Cn2nnc3ccccc32)c([N+](=O)[O-])c1 | u | -1 | -13 | 3% | 11%
CCOC(=O)c1cccc(N/C=C/C(=O)c2ccc(OC)c(OC)c2)c1 | i | 27* | 98* | -3% | 186%
N[C@H](C(=O)O)[C@H](N)C(=O)O | x | x | x | -1% | x
COC(=O)CSCc1nc2ccccc2[nH]c1=O | 3% | 9 | -1 | -34% | 21%
COc1cccc(OC)c1C(=O)OCC(=O)N(C)c1ccccc1 | u | -4 | -4 | 3% | -10%
SMILES | Pf growth 96h | CHX counter | Shiga inhibitor | NS1 function inh | Pf growth 48h
CN(C)c1ccc(S(=O)(=O)NCC(=O)OCC(=O)NC(=O)C2CCCCC2)cc1[N+](=O)[O-] | -25% | x | x | x | -9%
Cc1csc2c(=O)sc(NC(=O)c3ccco3)nc12 | 41% | 9 | 19 | -35% | 21%
COc1ccc(C(=O)NNC(=O)CCn2nnc(-c3ccc(Cl)cc3)n2)cc1OC | 9% | 2 | -13 | -5% | 2%
N#Cc1ccc(-c2cn(-c3ccccc3)c3[n+]2CCCS3)cc1 | u | -1 | 3 | 8% | u
COc1ccc(C2C=C(c3ccccc3)Nc3nnnn32)cc1 (centres undefined) | 0% | 21* | 53* | -8% | 140%
CCCCOc1ccc(C(=O)N/C(=C\c2cccc([N+](=O)[O-])c2)C(=O)OC(C)C)cc1 | 0.47µM* | -4 | -9 | 6% | 0.59µM*
COc1ccc(NC(=O)CSc2ccc(-c3sc(C)nc3C)nn2)cc1 | 13µM* | 12 | -5 | -3% | -15%
